Reference: the supplement of paper PMC6555819

Columns and labels:
Assay in all cases: PBM binding z-score (relative to random genomic background probes); higher = stronger binding; sequences stand for … in GC…GCGATTGACAGCGTAGAATGAAGG
[1] = test system: FXR:RXRa (NR concentration 270 nM, RXRa partner concentration 90 nM)
Outline: (§1)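 Ligand-free nuclear receptor dimers were bound for 1 h to custom Agilent 4×180K protein-binding microarrays. Detection used antibodies against each partner (one per run). Binding z-scores rest on regression-normalized fluorescence, with random background probes as the reference.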

[2] = test system: LXRa:RXRa (NR concentration 270 nM, RXRa partner concentration 90 nM)
Outline: as §1

[3] = test system: LXRa homodimer (NR concentration 270 nM)
Outline: as §1

[4] = test system: LXRb:RXRa (NR concentration 270 nM, RXRa partner concentration 90 nM)
Outline: as §1

[5] = test system: PPARa:RXRa (NR concentration 270 nM, RXRa partner concentration 90 nM)
Outline: as §1

[6] = test system: PPARg:RXRa (NR concentration 180 nM, RXRa partner concentration 90 nM)
Outline: as §1

[7] = test system: PPARg:RXRa 270nM:90nM, anti-RXR (NR concentration 270 nM, RXRa partner concentration 90 nM)
Outline: as §1

[8] = test system: PPARg:RXRa 30nM:10nM, anti-RXR (NR concentration 30 nM, RXRa partner concentration 10 nM)
Outline: as §1

[9] = test system: PPARg:RXRa 90nM:30nM, anti-RXR (NR concentration 90 nM, RXRa partner concentration 30 nM)
Outline: as §1

[10] = test system: PPARg:RXRa DBDmut IVT, anti-RXR (DBD mutation: RXRa K156A/R161A, NR concentration 270 nM, RXRa partner concentration 90 nM)
Outline: as §1

[11] = test system: PPARg:RXRa IVT, anti-PPARg (NR concentration 270 nM, RXRa partner concentration 90 nM)
Outline: as §1

[12] = test system: PPARg homodimer (NR concentration 180 nM)
Outline: as §1

[13] = test system: PXR:RXRa (NR concentration 270 nM, RXRa partner concentration 90 nM)
Outline: as §1

[14] = test system: PXR homodimer (NR concentration 270 nM)
Outline: as §1

[15] = test system: RARa:RXR (NR concentration 270 nM, RXRa partner concentration 90 nM)
Outline: as §1

[16] = test system: RARa homodimer (NR concentration 270 nM)
Outline: as §1

[17] = test system: RARb:RXRa (NR concentration 270 nM, RXRa partner concentration 90 nM)
Outline: as §1

[18] = test system: LXRb homodimer (NR concentration 270 nM)
Outline: as §1

[19] = test system: PPARg DBDmut:RXRa IVT, anti-PPARg (DBD mutation: PPARg1 K132A/R137A, NR concentration 270 nM, RXRa partner concentration 90 nM)
Outline: as §1

[20] = test system: PPARg DBDmut IVT, anti-PPARg (DBD mutation: PPARg1 K132A/R137A, NR concentration 270 nM)
Outline: as §1

Row | Sequence | PBM binding z-score [1] | PBM binding z-score [2] | PBM binding z-score [3] | PBM binding z-score [4] | PBM binding z-score [5] | PBM binding z-score [6] | PBM binding z-score [7] | PBM binding z-score [8] | PBM binding z-score [9] | PBM binding z-score [10] | PBM binding z-score [11] | PBM binding z-score [12] | PBM binding z-score [13] | PBM binding z-score [14] | PBM binding z-score [15] | PBM binding z-score [16] | PBM binding z-score [17] | PBM binding z-score [18] | PBM binding z-score [19] | PBM binding z-score [20]
1 | CTATGTAGGTAAAGGGGGTCATTCAGTTTGAAAG | 4.07 | 4.67 | 2.77 | 5.98 | 5.92 | 7.28 | 7.12 | 4.91 | 6.93 | 6.89 | 7.06 | 3.59 | 5.82 | 10.7 | 6.13 | 1.83 | – | – | – | –
2 | TCGAGTAGGTTACGGGAGCATTCAGGGATGAAGA | 0.293 | 0.0567 | -0.651 | 0.0342 | 1.82 | 1.59 | 2.09 | 1.25 | 1.7 | 2.84 | 3.32 | -0.122 | 0.0708 | -0.797 | 0.667 | -0.752 | 0.692 | – | – | –
3 | TCTTGTAGGTCAAAGGTTAAGAAAGCCGAAGCCT | 7.08 | 6.11 | 2.09 | 5.26 | – | – | 10.7 | 11.9 | 12.2 | 7.87 | 8.59 | 3.23 | 5.44 | 0.389 | – | 0.512 | 5.12 | 1.73 | 1.61 | 1.68
4 | TTACCAAGGTGAAAGGTCATTGATGCACGCCTTG | 6.65 | 6.17 | 4.61 | 5.39 | – | – | 9.21 | 9.49 | 10.9 | 2.98 | 6.12 | 5.67 | 6.35 | 2.25 | – | 2.09 | 4.86 | 1.12 | 1.63 | 2.28
5 | CTATGTAGCTTAAGGGGGTCATTCAGTTTGAAAG | 4.38 | 4.44 | 3.06 | 6.2 | 5.27 | 3.24 | 4.6 | 2.16 | 3.67 | 2.86 | 4.78 | 3.12 | 5.52 | 10 | 5.18 | 1.84 | 3.33 | – | – | –
6 | CCGAGTAGGTTACGAGGGGGCATGCAGTGCGAAT | 1.91 | 6.78 | 0.861 | 5.49 | 3.35 | 2.46 | 3.3 | 0.783 | 2.32 | 4.44 | 4.36 | 2.26 | 4.24 | 2.63 | 2.98 | 0.865 | 2.26 | – | – | –
7 | TCCAGTAGGTTACGGGGGCATTCAGGGATGAAGA | 3.09 | 3.47 | 1.18 | 5.7 | 4.68 | 7.15 | 6.28 | 5.22 | 6.53 | 5.86 | 6.84 | 2.22 | 3.68 | 1.9 | 3.51 | 0.616 | 2.97 | – | – | –
8 | CCTAGTAGGTTACGAGGGGGCATTCAGTGCGAAT | 3.31 | 7.55 | 1.8 | 6.51 | 4.13 | 5.11 | 5.4 | 2.24 | 4.28 | 6.21 | 6.3 | 3.88 | 5.02 | 6.19 | 2.97 | 1.46 | 2.32 | – | – | –
9 | TCATATAGGTAAAAGGTCAAAGTCGGTGTGGTAA | 6.77 | 6.41 | 4.99 | 5.78 | – | – | 10.5 | 10.9 | 12.4 | 5.65 | 6.93 | 5.82 | 5.94 | 2.41 | – | 4.73 | 4.88 | 2.43 | 2.69 | 3
10 | CAAACTAGGTCAAAGGTCAAAATCGAGCCAACCA | 8.54 | 7.06 | 4.95 | 7.22 | – | 13.4 | 11.8 | 13.7 | 14.5 | 8.4 | 9.49 | 5.14 | 6.99 | 1.48 | 8.9 | 2.19 | 5.94 | 3.3 | 5.76 | 3.58
11 | CGAACTAGTTCAAGGACAGTGAATCTCCGCACGC | 0.282 | 0.229 | -0.253 | -0.107 | – | – | 0.0328 | -0.735 | -0.0258 | 0.894 | -0.296 | 0.151 | 0.352 | 0.308 | 0.402 | -0.835 | 1.53 | -0.693 | -0.635 | -0.503
12 | CAAACTAGGTCACAGGGGTCAAAGTCCGTGCGTA | 7.54 | 6.48 | 5.12 | 6.61 | – | – | 8.74 | 7.69 | 9.17 | 8.38 | 9.12 | 3.99 | 6.9 | 8.47 | 8.18 | 1.96 | 5.46 | 1.67 | 4.98 | 3.18
13 | CCGAGTAGGTTACGGGGGGGCATTCAGTGCGAAT | 4.53 | 6.83 | 3.13 | 7.21 | 3.74 | 4.54 | 4.46 | 2.55 | 3.84 | 5.07 | 5.61 | 4.19 | 5.79 | 7.32 | 4.18 | 2.21 | – | – | – | –
14 | CCTACTGGGGCAAAGGTCATTGATTCCAATGCTC | 4.69 | 5.21 | 2.93 | 4.78 | – | 12 | 10 | 9.73 | 11.1 | 6.11 | 7.2 | 2.42 | 5.6 | 0.979 | 6.37 | 0.341 | 4.66 | 0.406 | 0.312 | -0.624
15 | TCGAGTAGGTTCCGGGGGCATTCAGGGATGAAGA | 2.36 | 1.8 | 0.316 | 4.06 | 2.5 | 0.485 | 2.22 | 1.38 | 2.24 | 1.44 | 2.23 | 1.05 | 2.68 | 1.13 | 1.96 | -0.469 | 1.17 | – | – | –
16 | CTATGTAGGTTAAGGAGGTCATTCAGTTTGAAAG | 3.87 | 4.84 | 4.54 | 3.92 | 5.23 | 6.14 | 5.71 | 3.14 | 5.11 | 7 | 7.07 | 2.9 | 5.67 | 12 | 4.51 | 0.704 | – | – | – | –
